MCF10A rerep: A quantitative high throughput screen for small molecules that induce DNA re-replication in MCF 10a normal breast cells; Potency, µM (doses to about 46.1 µM), without a hit: top-dose activity, positive = re-replication, usual class: activators; MCF 10A DNA re-replication, Hoechst nuclear intensity, 48 h; AID 624296, 2012; 2.9% of 350,000 active; note: % of control where 0% means no effect; nearly all actives have a fitted effect of over 50% in size
SW480 rereplic: A quantitative high throughput screen for small molecules that induce DNA re-replication in SW480 colon adenocarcinoma cells. SW480 DNA re-replication, Hoechst DNA content imaging, 48 h. Potency, µM (doses to about 46.1 µM), without a hit: at the highest dose re-replication activation, hits mostly activators. 1.8% of 340,000 active; note: % of control where 0% means no effect; nearly all actives have a fitted effect of over 55% in size
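Hoechst fluorescence of nuclei (405 nm excitation, 500-530 nm emission) measured by plate-scanning imager after 48 hr compound exposure at 37 C; re-replication scored as increased number of nuclei with elevated intensity.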
ELG1 DNA repair: qHTS screen for small molecules that inhibit ELG1-dependent DNA repair in human embryonic kidney (HEK293T) cells expressing luciferase-tagged ELG1 | HEK293T ELG1-luciferase reporter, luminescence, 16 h; DNA damage induced by 5-fluorouridine | Potency, µM (series often up to 46.1 µM), for the others: at the top dose activity change, negative = inhibition, usual class: inhibitors | 2.3% of 330,000 active; note: % is set by controls: 0 for no effect and ±100 for the full control effect; nearly all actives have a fitted effect of over 55% in size
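Overnight (16 hr) co-exposure of 2,000 cells/well to 5-fluorouridine and compound at 37 °C preceded detection. Luciferase was quantified via ONE-Glo luminescence; loss of signal denotes inhibition.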
KB-V1 MDR tox: qHTS assay for MDR1-selective chemotherapeutics: Primary screen using the drug-selected MDR subline cells KB-V1; KB-V1 MDR cells viability, CellTiter-Glo, 72 h; Potency, µM (top dose mostly 46.1 µM), usual class: cytotoxic; 3.4% of 400,000 active; note: % is set by controls: 0 for no effect and ±100 for the full control effect; nearly all actives have a fitted effect of over 60% in size
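KB-V1 cells (P-gp-expressing MDR subline of KB-3-1) in phenol-red-free DMEM with 10% FBS were exposed to library compounds over a concentration series for 72 h at 37 degrees C. Viability read by CellTiter-Glo luminescence; concentration-effect curves fitted after normalization.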
KB-3-1 tox: qHTS assay for MDR1-selective chemotherapeutics: Primary screen using the parental adenocarcinoma cell KB-3-1. KB-3-1 viability, CellTiter-Glo ATP luminescence, 72 h. Potency, µM (top dose mostly 46.1 µM), usual class: cytotoxic. 1.4% of 400,000 active; note: % is set by controls: 0 for no effect and ±100 for the full control effect; nearly all actives have a fitted effect of over 60% in size
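72 h, 37 °C compound treatment of KB-3-1 parental cells; CellTiter-Glo added, 10 min, luminescence read. Data corrected against DMSO-only plates and normalized before curve fitting.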
Numbers without * were called inactive; i = inactive; ? = inconclusive; . = no result given. Most compounds without a hit are left out; they make up all but 8.2% or so of the library. Calls come from the whole dose curve; as a rule, active = well fitted curve in the direction sought with a large enough effect; inconclusive = small, poorly fitted or top-dose-only effect, or another doubt; inactive = no such curve, though single readings can be large; an effect the other way counts as inactive or inconclusive. Potency is the fitted concentration of half-maximal effect.

SMILES	MCF10A rerep	SW480 rereplic	ELG1 DNA repair	KB-V1 MDR tox	KB-3-1 tox
COc1ccc(CCNc2cn[nH]c(=O)c2Cl)cc1OC	-11%	-8%	17%	i	i
O=[N+]([O-])c1cccnc1N/N=C/c1ccccc1O	-4%	0.82µM*	?	?	1.8µM*
CC(Sc1nc(N)c2c3c(sc2n1)CSC(C)(C)C3)C(=O)Nc1ccccc1 (centres undefined)	?	?	?	21µM*	?
COc1ccccc1N(CC(=O)N1CCCCCC1)S(C)(=O)=O	0.33µM*	?	.	i	i
CCCn1cnnc1CNC(=O)C1CCC(=O)N(CCc2ccc(OC)cc2)C1 (centres undefined)	1%	2%	?	?	i
COc1ccc(C(=O)ON=C(C)c2nccs2)cc1	.	.	.	i	i
O=S(=O)(c1ccc(Br)cc1Cl)N1CCN(CCO)CC1	6%	-7%	12%	i	i
O=c1[nH]ncc(NCCc2ccccc2)c1Cl	-3%	-4%	13%	8.2µM*	?
CCCCn1c(SCC(=O)NCc2ccco2)nc2c(sc3ccccc32)c1=O	-1%	-3%	-12%	?	i
CCOc1cc(C(=S)N2CCC(O)CC2)ccc1OS(=O)(=O)c1ccc(Br)cc1	-2%	-1%	?	?	i
CC(=O)Oc1ccc2ccc3ccc(C(C)=O)cc3c2c1	?	?	.	?	i
CC#CC[N+](C)(C)CCCCCCCC	4%	0%	?	i	18µM*
O=C(C1=C[C@@H](c2ccccc2)C[C@@H](OCc2ccc(CO)cc2)O1)N1CCN(Cc2ccc3c(c2)OCO3)CC1	?	?	15µM*	?	10µM*
O=c1[nH]c2ccccc2c(=O)c2ccccc12	.	.	.	i	i
COCCCn1c(=O)c2ccccc2n(Cc2ccccc2C)c1=O	?	-105%	-6%	i	i
N=c1n(CCN2CCCCC2)c2ccccc2n1CC(=O)c1cccs1	?	8.2µM*	-12%	i	?
C[C@@H](O)[C@H]1C(=O)N2C(C(=O)O)=C(S[C@@H]3CN[C@H](CNS(N)(=O)=O)C3)[C@H](C)[C@H]12	9%	-1%	.	.	.
COc1ccc(Cc2nnc(N/N=C/c3ccc(Br)cc3)[nH]c2=O)cc1OC	1%	1%	-12%	i	i
CN1CCN(c2ccc([N+](=O)[O-])c(-n3nc(-c4ccccc4)c4ccccc4c3=O)c2)CC1	-1%	9%	20%	13µM*	?
Cc1ccc2nc(-c3ccccc3)cc(C(=O)N(C)CC(=O)Nc3ccccc3Br)c2c1	?	-464%	?	21µM*	?
CCOC(=O)c1c(Nc2ccccc2)sc(/C=C2\C=Nc3ccccc32)c1O	25%	-5%	-11%	i	i
COc1cccc(Cn2cnc(-c3ccccc3OC)c2-c2cccs2)c1	.	.	.	i	?
CN(c1ccccc1)S(=O)(=O)c1cccc(NC(=O)c2ccc(Cl)c([N+](=O)[O-])c2)c1	?	4%	21µM*	16µM*	21µM*
CC1=C(C(=O)OC2CCCC2)C(c2ccc(C)o2)C2=C(CC(c3cccs3)CC2=O)N1 (centres undefined)	?	?	-20%	21µM*	i
CCCC(=O)Nc1nc(C)c(-c2csc(Nc3ccccc3OC)n2)s1	9%	-2%	23µM*	i	i
SMILES	MCF10A rerep	SW480 rereplic	ELG1 DNA repair	KB-V1 MDR tox	KB-3-1 tox
O=C(CSc1nc2ccc(Cl)cc2[nH]1)NCCc1ccc(Cl)cc1	?	6%	-16%	i	i
CC(OC(=O)c1nc(Cl)ccc1Cl)C(=O)Nc1ccc2c(c1)OCCO2 (centres undefined)	1.6µM*	-37%	20%	i	i
COc1cc(NC(=O)c2cccs2)c(C(=O)OCC(=O)NC(=O)NCc2ccccc2)cc1OC	15µM*	23%	-21%	i	i
Cc1ccc(S(=O)(=O)N2CCOCC2)cc1C(=O)O	2%	-12%	5%	i	i
CCOC(=O)c1c(-c2ccccc2)oc2ccc(OCC(O)CNCCN(C)C)cc12 (centres undefined)	?	19%	?	?	?
CC(C)c1ccc(N(CC(=O)Nc2ccc(S(=O)(=O)N3CCOCC3)cc2)S(C)(=O)=O)cc1	3%	18%	3%	i	?
COc1ccc(Br)cc1C1NC(=O)c2c(sc3c2CCN(C)C3)N1 (centres undefined)	7%	1%	5%	i	i
CCc1nc(SCc2cc(=O)c3cc(C)ccc3[nH]2)n[nH]1	.	.	.	?	i
Cc1cccc2nc(CSc3nc4ccccc4o3)cn12	23%	4%	?	16µM*	?
COc1ccccc1NS(=O)(=O)c1cc(NC(=O)c2ccccc2)ccc1N1CCCC1	.	.	.	i	i
N=c1c(C(=O)NCc2ccc3c(c2)OCO3)cc2c(=O)n3ccccc3nc2n1CC1CCCO1 (centres undefined)	?	23µM*	-1%	i	?
Cc1ccc(-c2nc(CSCC(=O)NCc3cccnc3)c(C)o2)cc1	0%	0%	-29%	3.7µM*	?
CCN(CC)S(=O)(=O)c1ccc(C(=O)NCCN2C(=O)S/C(=C\c3cccnc3)C2=O)cc1	-8%	-120%	15µM*	i	i
N#Cc1cccc(NC(=O)CSc2ccccc2)c1	14%	-6%	28%	?	i
O=C(Nc1ccc(OCc2ccccc2)cc1)c1cccs1	-5%	0%	?	i	i
O=C(NCCc1ccccc1)C(=O)NCC1OCCCN1S(=O)(=O)c1cc(F)ccc1F (centres undefined)	0%	-1%	-25%	i	i
COc1ccc(CCC(=O)N2CCN(c3ccc(OC)cc3)CC2)cc1	5%	7%	-1%	?	i
CC(NCCC(c1ccccc1)c1ccccc1)c1ccccc1 (centres undefined)	?	7.3µM*	?	?	i
COC(=O)C(NNc1ccccc1)(NC(=O)c1ccc(F)cc1)C(F)(F)F (centres undefined)	1%	1%	-14%	23µM*	?
